The text below walks through data of PubChem BioAssay AID623970 (The Scripps Research Institute Molecular Screening Center, 2012).

Values without a mark were called inactive. The source made the active and inactive calls. Cut-off read from the data, not from the text of the source: active = IC50 below about 90 µM; inactive = the rest.

The assay is described as follows: compound-DNA interaction, SYBR readout – biochemical, fluorescence, artefact control for HCV NS3 helicase inhibitor project, late-stage follow-up (AID 623970). The settings on record: DNA binding, SYBR dye displacement fluorescence.
For `Cc1ccc2nc(-c3ccc4nc(-c5ccc(NC(=O)c6ccncc6)cc5)sc4c3)sc2c1S(=O)(=O)O`, the IC50 was above 100 µM.

`Cc1ccc2nc(-c3ccc4nc(-c5ccc(NC(=O)c6ccc(Cl)c(Cl)c6)cc5)sc4c3)sc2c1S(=O)(=O)O`: the IC50 was 30 µM (active).

Turning to `COc1ccc(NC(=O)Nc2ccc(-c3nc4ccc(-c5nc6ccc(C)c(S(=O)(=O)O)c6s5)cc4s3)cc2)cc1`, the IC50 was 73 µM (active).

For the compound `Cc1ccc2nc(-c3ccc(NC(=O)c4ccc(NS(=O)(=O)c5ccccc5)cc4)cc3)sc2c1S(=O)(=O)O`, the IC50 is above 100 µM.

Turning to `Cc1ccc2nc(-c3ccc4nc(-c5ccc(NC(=O)c6ccc(CNC(=O)OCC7c8ccccc8-c8ccccc87)cc6)cc5)sc4c3)sc2c1S(=O)(=O)O`, the IC50 was 56 µM (active).

Turning to `Cc1ccc2nc(-c3ccc4nc(-c5ccc(NC(=O)c6ccc(N(C)C)cc6)cc5)sc4c3)sc2c1S(=O)(=O)O`, the IC50 was above 100 µM.

On to `Cc1ccc2nc(-c3ccc(NC(=O)c4ccc(NC(=O)OCC5c6ccccc6-c6ccccc65)cc4)cc3)sc2c1S(=O)(=O)O`, for which the IC50 is above 100 µM.
